# Compounds with a hit are over-represented: about 3.2% of the library has one in this group of screens.
# TWEAK-Fn14 inh: blocks TWEAK-Fn14 interaction in a reporter cell assay. TWEAK-stimulated Fn14 reporter cells, luciferase luminescence, 8 h. hit rate 2% among 360,000. AID 1159606. inhibition, % at 10 µM; in the data active means inhibition above about 50%
# EBV LMP1 NFkB: reduces LMP1-driven NF-kappaB luciferase signal; LMP1-induced NF-kappaB luciferase reporter cells, luminescence; inhibition, % at 12.5 µM; hit rate 0.69% among 350,000; AID 504558; in the data active means inhibition above about 41%;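 further: 0% = neutral control wells and 100% = reference inhibitor control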
# LGR2 inh: Drosophila LGR2 receptor signaling inhibition; HEK293 LGR2, CRE-luciferase, bursicon-stimulated, 4 h; inhibition, % at 9.99 µM; hit rate 0.35% among 380,000;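 active means drop in luminescence signal, shown as inhibition above about 50% in the replicate tests, limit read from the data, passing the limit was not always enough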;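 further: agonist challenge used bursicon conditioned medium at about half maximal strength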
# PAX8 inh HTS: lowers PAX8-driven luciferase in RMG-I cells; RMG-I TPO-luciferase reporter, SteadyGlo, 24 h; inhibition, % at 12.6 µM; hit rate 1.2% among 360,000;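 active means mean replicate inhibition at least 60% with every replicate also reaching 60%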;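 further: luciferase light reporting Pax8 driven TPO promoter activity; plate controls were median of neutral control wells for no effect and mitoxantrone controls for full effect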
# EWS-Fli inh: blocks EWS/Fli oncoprotein-driven transcription; A673 NR0B1-luciferase reporter, viability-normalised; inhibition, % at 12.6 µM; hit rate 0.67% among 350,000;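 active means mean inhibition of at least 50% after viability correction, with every replicate also passing that limit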;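 further: firefly luciferase signal divided by Alamar Blue viability fluorescence both relative to DMSO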
# TROY signal inh: blocks TROY-dependent signaling in reporter cells | Q293 LMP1-TROYcd NF-kB luciferase reporter, 4 h | inhibition, % at 10 µM | hit rate 0.98% among 360,000 | AID 1347056;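 active means compounds whose plate-normalised and pattern-corrected inhibition of the luciferase reporter signal at the single screening dose is 50% or more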
# * marks the source's active call; other numbers are inactive results; u = inconclusive; x = no result shown.
SMILES,TWEAK-Fn14 inh,EBV LMP1 NFkB,LGR2 inh,PAX8 inh HTS,EWS-Fli inh,TROY signal inh
COc1ccc(-c2cnc3c(c2)C(=O)N([C@@H](C)CO)C[C@@H](C)[C@@H](CN(C)S(=O)(=O)c2ccc(OC)cc2)O3)cc1,x,x,-5.1,x,-1.9,x
COc1cc(-c2nc(-c3ccc4c(c3)-c3ccccc3S4(=O)=O)c(-c3ccccc3)[nH]2)cc(OC)c1O,58.6*,7.2,x,-15.2,x,-8.7
COCC(=O)Nc1ccc2c(c1)C(=O)N(C)C[C@@H](OC)[C@H](C)CN(Cc1cc(F)ccc1F)[C@@H](C)CO2,x,x,14.3,14.9,5.2,x
CCOC(=O)c1ccc(N=c2sc(C(=O)OC)cc(=O)n2Cc2ccco2)cc1,64.2*,-16.1,69.5*,12.5,8.2,32.0
CC(C)=CCC/C(C)=C/CNC(=O)C[C@H]1C[C@H](C(=O)N(C(C)C)C(C)C)[C@@]2(C)c3[nH]c4ccc(Cl)cc4c3CCN2C1=O,55.9*,6.4,-2.1,7.4,-4.8,7.3
C[C@H](CO)N1C[C@H](C)[C@@H](CN(C)C(=O)CC2CC2)Oc2cc(C#CC(C)(C)O)ccc2S1(=O)=O,x,x,-7.6,x,-8.8,x
CC(C)NC(=O)N(O)C1N(Cc2ccc3c(c2)OCO3)C(=S)SC1(C)C (stereo not given),58.1*,-10.7,-19.4,x,x,-7.3
CCOc1ccc(N2C(=O)CS(=O)(=O)C2c2ccccc2)cc1 (stereo not given),x,x,x,16.1,-6.0,x
C[C@@H](OC(=O)c1[nH]cnc1C(=O)N1CCc2ccccc2C1)c1ccccc1,-5.2,84.9*,x,-15.3,0.4,-9.2
C[C@H]1CN([C@@H](C)CO)C(=O)CCCn2nncc2CO[C@H]1CN(C)C(=O)Nc1ccc(F)cc1,x,x,10.1,-0.9,-3.2,x
CC(=O)N1CC=CC1(CC(C)C)C(=O)NCCN1CCOCC1 (stereo not given),83.2*,7.8,-46.0,-19.0,-31.4,-48.7
CN1c2ccc(C#Cc3cccnc3)cc2[C@@H]2[C@@H](CCN2C(=O)Cc2cccnc2)[C@@H]1CO,x,x,-3.2,87.9*,-12.1,x
C[C@H]1CN([C@@H](C)CO)C(=O)c2cc(C#CCc3ccccc3)cnc2O[C@H]1CN(C)Cc1ccc(C(=O)O)cc1,x,x,-16.2,-8.2,-4.2,x
Cc1ccc(-c2csc3ncnc(SCC(=O)c4ccc5c(c4)OCCO5)c23)cc1,32.9,-4.0,x,x,x,-1.7
CCOC(=O)/C=C(\C)Sc1cc(O)c2ccccc2c1O,95.9*,-0.8,-6.2,35.2,35.9,31.4
O=C(Nc1ccc(F)cc1)c1nn(-c2ccccc2)c(=O)cc1Cl,55.1*,7.1,74.6*,19.4,10.9,18.6
CC1(C)CC(=O)C=C(Nc2ccc3c(c2)OCCO3)C1,69.9*,-4.2,x,x,x,49.7
COCC(=O)N1CC2(C1)[C@H](c1ccc(C3=CCCC3)cc1)[C@@H](CO)N2C(=O)COC,x,x,-19.9,x,1.2,x
CO[C@H]1CN(C)C(=O)c2cc(NC(=O)Nc3ccccc3)ccc2OC[C@@H](C)N(C(=O)CN(C)C)C[C@H]1C,x,x,17.5,x,-5.2,x
COc1cc(/C=C2\SC(N)=NC2=O)ccc1O,99.7*,-13.4,u,13.4,32.1,39.1
C[C@@H]1CN([C@@H](C)CO)C(=O)c2cc(C#Cc3cccc(F)c3)cnc2O[C@@H]1CN(C)C(=O)C1CCOCC1,x,x,-4.1,x,0.1,x
Cc1sc2ncnc(N3CCC(C(=O)NNC(=O)COc4ccc(Cl)cc4)CC3)c2c1C,86.8*,-5.5,12.5,1.0,11.2,50.5*
COc1ccc(-c2ccc3c(c2)[C@H]2[C@H](CCN2S(=O)(=O)c2ccccc2C)[C@H](CO)N3C)cc1,x,x,19.1,69.4*,11.5,x
CC=Cc1ccc2n(c1=O)C[C@@H]1[C@@H](CO)[C@H](C(=O)NCC3CC3)N(C(=O)C3CCOCC3)[C@H]21 (mixture of isomers),x,x,4.0,4.3,12.0,x
Cc1ccc(NS(=O)(=O)c2ccc(-c3cnc(C4CC4)o3)cc2)cc1,24.1,8.9,-2.3,21.4,47.7,26.0
SMILES,TWEAK-Fn14 inh,EBV LMP1 NFkB,LGR2 inh,PAX8 inh HTS,EWS-Fli inh,TROY signal inh
O=C(OCc1ccccc1)c1ccc(NCc2cc(O)ccc2O)cc1,107.1*,-35.6,54.3*,59.2,61.9*,58.1*
CCNc1nc(CN2CCOCC2)nc2sc3c(c12)CCC3,-2.1,64.9*,-9.5,x,x,-1.1
CN(C)Cc1cc(C(C)(C)C)cc(N2CCOCC2)c1O,4.8,68.4*,-3.9,12.5,3.1,-2.3
COc1ccc(-c2ccc3c(c2)[C@@H]2[C@@H](CCN2C(=O)C2CCCCC2)[C@H](CO)N3C)cc1,x,x,14.7,92.7*,12.7,x
Cc1ccc(/C=C2/SC(=S)N(c3ccc(S(=O)(=O)Nc4nccs4)cc3)C2=O)cc1,63.9*,66.9*,29.9,21.8,2.1,61.2*
COc1ccc(C)cc1NS(=O)(=O)c1ccc(-c2cnc(C3CC3)o2)cc1,42.5,14.9,-14.0,98.9*,42.4,39.5
COc1ccc(OCC(=O)N2c3ccccc3CCc3ccccc32)cc1,-5.9,4.0,5.2,-97.5,x,3.7
O=C(Nc1cccc(Cl)c1)c1cccc(Oc2ccc([N+](=O)[O-])cc2Cl)c1,82.1*,5.0,-9.7,-1.9,-4.7,43.5
COc1ccc(Cl)cc1-c1nc(-c2ccc(NC(=O)c3ccncc3)cc2)no1,19.3,1.6,x,-2.9,x,0.0
Cc1ccc(S(=O)(=O)N(C)C[C@@H]2Oc3cc(C#Cc4ccncc4)ccc3S(=O)(=O)N([C@@H](C)CO)C[C@@H]2C)cc1,x,x,9.1,5.3,35.0,x
COc1ccc(S(=O)(=O)Nc2ccc3c(c2)C(=O)N([C@@H](C)CO)C[C@@H](C)[C@@H](CN(C)Cc2ccc(C(=O)Nc4ccccc4N)cc2)O3)cc1,x,x,12.5,x,49.3,x
CC1C(=O)C(C)C(c2ccco2)NC1c1ccco1 (stereo not given),-7.0,-6.7,x,x,x,2.9
CC(=O)N1CCN(c2ccc(NCc3ccc(C)s3)cc2)CC1,5.7,0.4,x,-0.7,-9.2,4.1
Cc1ccc(OCc2nc(-c3ccccn3)n[nH]2)cc1,-42.0,-10.1,x,x,x,-36.1
O=C(C[C@@H]1CC[C@H]2[C@@H](COC[C@H](O)CN2Cc2ccncc2)O1)NCc1ccncc1,x,x,-1.9,0.6,8.0,x
Cc1sc2cc3c(c(C(=O)c4ccccc4)[n+]2c1C)-c1cccc2cccc-3c12,x,x,65.0*,86.3*,30.5,x
C[C@H](CO)N1C[C@H](C)[C@@H](CN(C)S(=O)(=O)c2ccc(F)cc2)Oc2cc(-c3cccc(F)c3)ccc2S1(=O)=O,x,x,20.5,x,13.6,x
CCCCC1C(=O)N(c2ccccc2)N(c2ccc(O)cc2)C1=O (stereo not given),84.4*,54.6*,x,26.8,45.5,55.4*
CCOc1ccc(C(=O)CCc2nc3ccccc3s2)cc1,45.5,-12.7,x,x,x,54.2*
O=C(N/N=C/c1cn(Cc2ccccc2)c2ccccc12)c1cccnc1,53.6*,8.6,22.2,12.7,22.1,7.0
CC(=NNC(=S)Nc1cccc(C)c1)c1ccccn1,-123.2,76.1*,20.2,77.9*,21.7,-31.3
CCCC(=O)Nc1ccc2c(c1)OC[C@H](C)N(CCc1ccccc1)C[C@H](C)[C@H](OC)CN(C)C2=O,x,x,-5.0,x,-4.0,x
O=C(C[C@@H]1C=C[C@@H](NS(=O)(=O)c2ccccc2)[C@H](CO)O1)NCc1ccncn1,x,x,-0.2,0.3,-4.4,x
CN1CCN(C(=O)C[C@@H]2CC[C@H]3[C@@H](COC[C@H](O)CN3C(=O)C3CCCC3)O2)CC1,x,x,17.8,10.3,1.1,x
